Results filed as inconclusive are left out. Activity calls are given as the source filed them. Unless noted, calls follow the shape of the dose curve; as a rule, active = well fitted curve in the direction sought with a large enough effect in the repeat runs; inconclusive = weak or mixed curves; inactive = no such curve, though single readings can be large; an effect the other way counts as inactive or inconclusive.
What was measured:
[1] = qHTS assay to identify small molecule antagonists of the retinoid-related orphan receptor gamma (ROR-gamma) signaling pathway - cell viability counter screen (AID 1159520); also: nearly all actives have a fitted effect of over 50% in size; also: potency is read from the fitted curve at half-maximal effect
Outline: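 Cytotoxicity was read from cellular ATP (CellTiter-Glo luminescence) after 16 hr at 37 C with 1 uM doxycycline induction. The inducer was added 2 hr after compound transfer to Tet-on ROR gamma CHO cells.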

[2] = target: Nuclear receptor ROR-gamma (Homo sapiens) (UniProt P51449); test: qHTS assay to identify small molecule antagonists of the retinoid-related orphan receptor gamma (ROR-gamma) signaling pathway (AID 1159521;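 also: CHO cells with doxycycline inducible ROR-gamma driving an RORE luciferase reporter; top concentration of the series differs between compounds; nearly all actives have a fitted effect of over 50% in size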)
Outline: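 Tet-on RORγ CHO cells carrying a ROR response element–luciferase reporter were pretreated with compounds for 2 h, then induced with 1 uM (final) doxycycline hyclate for 16 h at 37 C. Antagonism was read as decreased ONE-Glo luminescence.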

[3] = target: Retinoic acid receptor RXR-alpha (Homo sapiens) (UniProt P19793); test: qHTS assay to identify small molecule agonists of the RXR signaling pathway (AID 1159527; calls by dose curve; also: nearly all actives have a fitted effect of over 35% in size)
Sequence of Retinoic acid receptor RXR-alpha (Homo sapiens) (P19793 whole entry, looked up): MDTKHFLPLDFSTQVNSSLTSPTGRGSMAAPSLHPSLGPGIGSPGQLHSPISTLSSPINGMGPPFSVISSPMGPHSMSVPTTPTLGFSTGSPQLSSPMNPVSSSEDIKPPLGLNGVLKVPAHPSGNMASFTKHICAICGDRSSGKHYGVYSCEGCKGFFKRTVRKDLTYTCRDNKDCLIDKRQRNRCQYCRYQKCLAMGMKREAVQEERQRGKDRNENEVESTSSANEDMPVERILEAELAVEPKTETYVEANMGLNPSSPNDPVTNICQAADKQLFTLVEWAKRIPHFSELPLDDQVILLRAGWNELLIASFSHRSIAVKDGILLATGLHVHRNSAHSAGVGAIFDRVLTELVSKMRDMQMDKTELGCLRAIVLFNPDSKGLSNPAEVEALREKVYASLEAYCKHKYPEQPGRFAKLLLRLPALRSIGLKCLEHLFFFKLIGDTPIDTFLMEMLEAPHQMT
Outline: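 GeneBLAzer RXR-alpha-UAS-bla HEK 293T cells in medium with 2% charcoal-stripped FBS, pre-incubated 5 hr at 37 C, then exposed to compounds 16 hr. Beta-lactamase reporter read by FRET substrate, 2 hr room temperature, 460/530 nm emission.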

[4] = qHTS assay to identify small molecule agonists of the RXR signaling pathway - cell viability counter screen (AID 1159529); also: nearly all actives have a fitted effect of over 50% in size; also: potency is read from the fitted curve at half-maximal effect
Outline: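 RXR-alpha-UAS-bla HEK 293T cells in medium with 2% charcoal-stripped FBS were preincubated 5 hr, then exposed to compounds for 16 hr at 37 C. Viability was read as CellTiter-Glo luminescence after 30 min at room temperature.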

[5] = qHTS assay to identify small molecule antagonists of the retinoid acid receptor (RAR) signaling pathway - cell viability counter screen (AID 1159551); also: nearly all actives have a fitted effect of over 35% in size; also: potency is read from the fitted curve at half-maximal effect
Outline: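 In this counter screen, the RARE-luciferase line C3RL4 was exposed for 6 h at 37 C and 5% CO2 to compounds with retinol at 1 uM final. Cellular ATP, read by luminescence, served as the viability measure.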

[6] = qHTS assay to identify small molecule antagonists of the retinoic acid receptor (RAR) signaling pathway (AID 1159552; also: nearly all actives have a fitted effect of over 50% in size; also: potency is read from the fitted curve at half-maximal effect)
Outline: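 RARE-luc C3RL4 cells; cpds + 1 uM (final) retinol, 6 hr, 37 C/5% CO2; luciferase reagent, 30 min RT, luminescence readout. Inhibitors of retinol-driven signal scored.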

[7] = qHTS assay to identify small molecule agonists of the vitamin D receptor (VDR) signaling pathway - cell viability counter screen (AID 743224); also: nearly all actives have a fitted effect of over 50% in size; also: potency is read from the fitted curve at half-maximal effect
Outline: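 CellTiter-Glo viability readout on VDR-bla cells, measured after 16 h of compound treatment at 37C in the same wells.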

[8] = qHTS assay to identify small molecule antagonists of the vitamin D receptor (VDR) signaling pathway - cell viability counter screen (AID 743225); also: nearly all actives have a fitted effect of over 50% in size; also: potency is read from the fitted curve at half-maximal effect
Outline: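 VDR-bla HEK 293T cells, 4 h pre-incubation at 37C, then compound plus 1-alpha,25-dihydroxyvitamin D3 (3 nM final) for 16 h. After the beta-lactamase FRET read, CellTiter-Glo was added to the same wells; luminescence after 30 min at room temperature.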

[9] = qHTS assay to identify small molecule agonists of the AP-1 signaling pathway - cell viability counter screen (AID 1159525; calls by dose curve; also: nearly all actives have a fitted effect of over 55% in size; also: potency is read from the fitted curve at half-maximal effect)
Outline: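 Intracellular ATP by Cell Titer Glo luminescence (30 min, RT) in the same ME-180 AP-1-bla wells after the 5 h compound exposure at 37 °C. Normalised to tetra n-octyl ammonium bromide and DMSO controls.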

[10] = qHTS assay to identify small molecule agonists of the AP-1 signaling pathway (AID 1159526; calls by dose curve)

Measured: Potency

CCOC=C(C(=O)OCC)C(=O)OCC
inactive: [1] | [2] | [3] | [4] | [5] | [6]

CC(=O)[C@]1(O)Cc2c(O)c3c(c(O)c2[C@@H](O[C@H]2C[C@H](N)[C@H](O)[C@H](C)O2)C1)C(=O)c1ccccc1C3=O
active: [1] 26.6 µM
inactive: [7] | [8] | [2]

Clc1nc(C(Cl)(Cl)Cl)c(Cl)c(Cl)c1Cl
active: [7] 49 µM | [1] 30.6 µM | [4] 43.6 µM
inactive: [8] | [9]

C1CCSC1
not listed: [2] | [7] | [8]
inactive: all other assays above

Oc1ccc2c(c1)CCC2
inactive: [1] | [9] | [10] | [3] | [5] | [6]

CC(C)c1ccc2sc3ccccc3c(=O)c2c1
inactive: [8] | [1] | [9] | [10]

CN1CCN(CCCN2c3ccccc3Sc3ccc(C(F)(F)F)cc32)CC1
inactive: [1] | [9] | [5]
active: [8] 23.9 µM | [4] 21.3 µM | [6] 23.7 µM

CC/C(=C(/c1ccc(O)cc1)c1ccc(OCCN(C)C)cc1)c1ccccc1
active: [1] 40.3 µM | [9] 36.2 µM | [4] 14.4 µM | [5] 35.9 µM | [6] 18 µM

O=C(Cl)c1ccc(Cl)cc1Cl
active: [1] 61.1 µM
not listed: [2] | [7] | [8]
inactive: all other assays above

COC(=O)c1ccc([N+](=O)[O-])cc1
inactive: [1] | [9] | [10] | [3] | [4] | [5]

— PubChem BioAssay (Tox21)
